# Calls of active or inactive are those of the source. The calls were made as follows: active = hit-call score of the fitted dose curve at least 0.9, where 1 is the maximum; inactive = score below 0.9.
# Read-out: Matrix Metallopeptidase 9 (MMP9), MMP9 (gene 4318)
# Experiment: BSK_BF4T_MMP9: BioMAP Diversity Plus: BF4T Assay for Matrix Metallopeptidase 9 (MMP9) Biomarker Activity (AID 2284276)
# Conditions: primary human bronchial epithelial cells with fibroblasts
# Experimental: BSK_BF4T is a cell-based, multiplexed-readout assay that uses bronchial epithelial cells and dermal fibroblasts, a human vascular primary cell, with measurements taken at 24 hours after chemical dosing in a microplate: 96-well plate.BSK_BF4T_MMP9 is an assay component measured in the BSK_BF4T assay. It measures MMP-9 antibody related to regulation of gene expression using ELISA technology.Data from the assay component BSK_BF4T_MMP9 was analyzed at the endpoint, BSK_BF4T_MMP9, in the positive analysis fitting direction relative to DMSO as the negative control and baseline of activity. Using a type of binding reporter, gain or loss-of-signal activity can be used to understand protein changes. To generalize the intended target to other relatable targets, this assay endpoint is annotated to the 'protease' intended target family, where the subfamily is 'matrix metalloproteinase'.
# The levels of cell surface (or secreted, indicated by the prefix "s") biomarker endpoints were measured by ELISA. Overt cytotoxicity to cells in confluent adherent cultures (all systems other than the BT system) was assessed by measuring total protein levels using sulforhodamine B (SRB) staining in parallel cultures at the time of biomarker measurements, indicated as SRB endpoints. For proliferation assays for adherent cell types, individual cell types are cultured at sub-confluence and relative cell numbers quantified by SRB staining at time points optimized for each system (48 h: 3C and CASM3C systems; 72 h: BT and HDF3CGF systems; 96 h: SAg system). SRB was performed by staining cells with 0.1% SRB after fixation with 10% TCA and reading wells at 560 nm.Viability and proliferation of PBMC (T cells) was quantified by Alamar Blue reduction for the SAg and BT systems. For PBMC viability (referred to as PBMC Cytotoxicity within the assay endpoint names), cells were plated (75,000/well in a 96-well plate) and then chemical samples added for 1 h before addition of activators, SEB and TSST-1 (20 ng/mL final concentration each). Cells were incubated for 90 h. Then, Alamar Blue (20 uL/well) (Invitrogen, Cat DAL1100) was added for 6 h, and the plates were read with a fluorescence microplate reader at 546/580 nm (excitation/emission). For PBMC proliferation, cells were plated and activated as above but incubated for only 16 h prior to addition of Alamar Blue. Plates were read after 6 h.
row,Structure (SMILES),outcome
1,CC(O)C(F)(F)C(F)(F)F (centres undefined),inactive
2,O=S(=O)(F)C(F)(F)C(F)(F)C(F)(F)C(F)(F)C(F)(F)C(F)(F)C(F)(F)C(F)(F)F,inactive
3,O=C(O)C(F)(F)C(F)(F)C(=O)O,inactive
4,C=CC(=O)OCC(F)(F)C(F)F,inactive
5,OCC(F)(F)OC(F)(F)C(F)(F)OC(F)(F)CO,inactive
6,O=C(O)C=CC(F)(C(F)(F)F)C(F)(F)F,inactive
7,O=C(O)C(F)(OC(F)(F)C(F)(F)C(F)(F)F)C(F)(F)F (centres undefined),inactive
8,COC(=O)C(F)(F)C(F)(F)OC(F)(C(F)(F)F)C(F)(F)OC(F)=C(F)F (centres undefined),inactive
9,O=C(O)C(F)(F)OC(F)(F)C(F)(F)OC(F)(F)C(=O)O,inactive
10,OCC(F)(F)OC(F)(F)C(F)(F)OC(F)(F)C(F)(F)OC(F)(F)F,inactive
11,OCC(F)(F)OC(F)(F)C(F)(F)OC(F)(F)C(F)(F)OC(F)(F)CO,inactive
12,FC(F)(F)C(F)(C(F)(F)F)C(F)(F)C(F)(F)CC1CO1 (centres undefined),inactive
13,NC(=O)C(F)(F)C(F)(F)F,inactive
14,O=C(O)C(F)(F)OC(F)(F)C(F)(F)OC(F)(F)F,inactive

# From PubChem BioAssay (EPA / NIEHS)
